# Screening data deposited in PubChem by Paczesny and Yang Labs, IUPUI and University of Michigan.
# Only a selection was taken, and hits are over-represented in it overall.
# ST2 inh: inhibitors of human ST2 (IL1RL1) binding to IL-33, primary screen, biochemical, AlphaLISA | Interleukin-1 receptor-like 1 (Homo sapiens), Q01638 | AlphaLISA ST2-Fc/biotin-IL-33 interaction, 1 h | inhibition, % for hits at 17 µM | actives 2.3% (n = 78,000); in the data active = inhibition above about 30%
# Target sequence (Q01638 whole entry, looked up): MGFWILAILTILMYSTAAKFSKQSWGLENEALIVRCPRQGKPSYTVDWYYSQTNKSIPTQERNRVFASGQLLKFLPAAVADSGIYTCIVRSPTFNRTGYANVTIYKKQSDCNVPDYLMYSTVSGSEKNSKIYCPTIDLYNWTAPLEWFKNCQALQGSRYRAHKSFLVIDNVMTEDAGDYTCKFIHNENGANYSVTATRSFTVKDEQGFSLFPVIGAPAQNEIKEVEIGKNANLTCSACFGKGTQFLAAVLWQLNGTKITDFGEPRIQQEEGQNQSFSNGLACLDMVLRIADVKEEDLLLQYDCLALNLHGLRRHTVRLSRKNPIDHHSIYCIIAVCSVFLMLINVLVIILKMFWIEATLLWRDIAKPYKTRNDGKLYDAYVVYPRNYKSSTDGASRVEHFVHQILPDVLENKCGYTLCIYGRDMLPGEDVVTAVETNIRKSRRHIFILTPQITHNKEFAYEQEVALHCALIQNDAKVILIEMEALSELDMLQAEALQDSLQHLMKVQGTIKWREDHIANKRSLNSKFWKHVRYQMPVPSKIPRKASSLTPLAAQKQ
# An asterisk follows results filed as active; i = inactive; ! = not confirmed by another sample.
SMILES,ST2 inh
COc1ccc(-c2oc3ncn(CCO)c(=N)c3c2-c2ccc(OC)cc2)cc1,i
CCNC(=O)N1C[C@@H]2OCC(=O)N(CC3CCCCC3)[C@@H]2C1,i
CCCCC1(C)OC(=O)C(=Cc2ccc(Br)o2)C(=O)O1 (stereo not drawn),73%*
COc1ccc(C)cc1N(C)S(=O)(=O)c1cccc2nsnc12,i
O=C1NC(=O)/C(=C\c2ccc(-c3ccc(Cl)c([N+](=O)[O-])c3)o2)S1,69%*
C=CC[C@@H]1CC=C[C@@H](c2ccccc2)N1C(=O)CSc1ccncc1,i
Cc1c(N=Cc2cc([N+](=O)[O-])ccc2N2CCCC2)c(=O)n(-c2ccccc2)n1C,36%*
O=c1c(-c2ccccc2CN2CCOCC2)ccc2n1C[C@H]1C[C@@H]2CN(CC2CCCCC2)C1,i
COc1ccc(OCc2ccc(F)cc2)c(/C=C2\C(=O)NN(c3ccccc3)C2=O)c1,i
Cc1nc2ccccc2nc1-c1ccc([N+](=O)[O-])cc1,i
O=C(CSc1nc(O)c(Cc2ccccc2)c(=O)[nH]1)Nc1nc2ccccc2s1,i
Cc1ncc(CO)c(CN2CCCCC2c2ccc(F)cc2)c1O (stereo not drawn),i
COCCNC(=O)c1ccc(/C=C2\Sc3ccccc3N(Cc3ccc(F)cc3)C2=O)cc1,i
Cc1[nH]c(-c2ccccc2)nc1C(=O)N1CCNC(C(=O)O)C1 (stereo not drawn),i
O=C(N[C@H]1CCN2C(=O)N(c3cccc(C(F)(F)F)c3)C(=O)[C@@H]2C1)c1ccncc1,56%*
Fc1ccc(-c2cn3ccsc3n2)cc1,i
O=C(CCc1ccncc1)NC1CC(=O)N(Cc2cccc3ccccc23)C1 (stereo not drawn),i
O=C(CCc1ccco1)NC1CCCN(CCc2ccccc2)C1 (stereo not drawn),31%*
c1ccc(CCN2CCCC(Cn3cnnc3)C2)cc1 (stereo not drawn),i
O=C(O)c1cccc(NS(=O)(=O)c2cccc(C(=O)Nc3ccccc3)c2)c1,i
O=C(Cc1cccc2ccccc12)Nc1ccc2nc(SCC(=O)N3CCOCC3)sc2c1,i
O=[N+]([O-])c1cc(C=Nc2c(-c3ccco3)nc3ccccn23)c(Cl)cc1Cl,44%*
COc1ccc(C2SCCN2S(=O)(=O)c2cccc(C(F)(F)F)c2)cc1[N+](=O)[O-] (stereo not drawn),i
O=C(CCCC/C=C/c1ccc2c(c1)OCO2)N1CCCCC1,i
Cc1ccsc1C(CNC(=O)c1ccc2[nH]c(=O)[nH]c2c1)N(C)C (stereo not drawn),i
SMILES,ST2 inh
Cc1c(C(C)NC(=O)/C=C/c2cccs2)cnn1-c1ccccn1 (stereo not drawn),i
Cc1nc2ccc(NC(=O)N3CCN(c4ccccc4)CC3)cc2nc1C,i
Fc1ccc(NC(=S)N[C@H]2CO[C@H]3[C@@H]2OC[C@@H]3n2nnnc2Oc2ccc(-n3ccnc3)cc2)cc1,i
COCCCNC(=O)C1c2cc(OC)c(OC)cc2C(=O)N(C)C1c1ccc(OC)cc1 (stereo not drawn),i
N#Cc1c(NC(=O)CN2CCCCCC2)sc2c1CCC2,i
CCOc1ccc(/C=C2\SC(=O)N(CC(=O)N3CCOCC3)C2=O)cc1OCC,i
COc1cccc2c1NC(C)(C)C=C2C,46%*
COC(=O)[C@@H]1C[C@@H](NS(=O)(=O)c2ccc3c(c2)OCCN3C)CN1C,i
Fc1cccc(-c2nnc3n2N=C(c2cccc(Br)c2)CS3)c1,i
Cc1ccc(C(=O)Nc2ccc3c(c2)OCO3)cc1,30%*!
CC(C)Cc1cc(C(=O)N2CCCC2c2ccc(C(N)=O)s2)no1 (stereo not drawn),i
CC(C)/C=C/CN1CCC(Oc2ccccc2C(=O)N2CCCC2)CC1,i
COc1cc(C(=O)N2CCCCC2)cc(OC)c1OC,i
O[C@@H]1C[C@@H](c2nc(-c3ccccc3)no2)N(Cc2c[nH]c3ccccc23)C1,38%*
O=C(O)c1cc2c3c(c1)C1C=CCC1C(c1ccccc1F)N3CC1CC=CC21 (stereo not drawn),i
CCC(=O)Nc1ccc(C(=O)Nc2ccccc2OC)cc1,i
CCn1cc(C(=O)N2CC(C)CC(C)C2)c(=O)c2cc(S(=O)(=O)N3CCC(C)CC3)ccc21 (stereo not drawn),i
O=c1[nH]c(Nc2cccc(Cl)c2)nnc1Cc1ccccc1,i
O=C1NC(=Nc2cccc(Cl)c2Cl)S/C1=C/c1ccco1,i
COc1ccc(-c2noc([C@@H]3C[C@H](NCc4ccc(NC(C)=O)cc4)CN3C)n2)cc1,i
COc1ccc(-c2ncnn2-c2sc3c(c2C#N)CCCC3)cc1,44%*
CCOc1ccccc1/C=C(\C#N)c1nc(-c2ccc([N+](=O)[O-])cc2)cs1,i
CN(Cc1cc2cc(F)ccc2[nH]1)Cc1cnc(S(C)(=O)=O)n1Cc1ccccc1F,i
CCc1nc2oc(C(=O)c3ccc(Cl)cc3)c(N)c2c2c1COC(C)(C)C2,i
COc1ccccc1NC(=O)c1ccccc1,i
SMILES,ST2 inh
CN1CCC(n2cnc(-c3ccccc3)c2-c2cccc3cccnc23)CC1,30%*
O=C1C(=Cc2cccn2-c2ccc(Br)cc2)C(=O)c2ccccc21,i
O=C1S/C(=C\c2ccccc2Cl)C(=O)N1c1ccc(O)cc1,38%*
Fc1ccc(C2=NN(c3ccccc3)C(c3ccco3)C2)cc1 (stereo not drawn),45%*
CCCn1cnc2c1CN(S(=O)(=O)c1cccs1)[C@H](C(=O)OC)C2,i
Cn1c(=O)c2c(nc3n(CCCO)c(-c4ccc(F)cc4)cn23)n(C)c1=O,i
O=[N+]([O-])c1cc(C(F)(F)F)ccc1N1CCc2ccccc21,68%*
